An excerpt weighted towards active compounds, which were near 8.1% of everything screened.
SW480 rerep: A quantitative high throughput screen for small molecules that induce DNA re-replication in SW480 colon adenocarcinoma cells. SW480 DNA re-replication, Hoechst DNA content imaging, 48 h. Potency, µM (series often up to 46.1 µM), actives largely listed as activators. 1.8% of 340,000 active. AID 624297, 2012; note: nearly all actives have a fitted effect of over 55% in size
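Cells (250 per well) received 23 nL compound or DMSO by pin tool and were kept 48 hr at 37 C, 5% CO2. Nuclei were then stained with Hoechst for 40 min and scanned for DNA content.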
KB-3-1 cytotox: qHTS assay for MDR1-selective chemotherapeutics: Primary screen using the parental adenocarcinoma cell KB-3-1; KB-3-1 viability, CellTiter-Glo ATP luminescence, 72 h; Potency, µM (series often up to 46.1 µM), hits mostly cytotoxic; 1.4% of 400,000 active; note: nearly all actives have a fitted effect of over 60% in size
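KB-3-1 parental drug-naive adenocarcinoma cells in DMEM/10% FBS, incubated 72 h at 37 C with pin-transferred compounds across a concentration series. Viability by CellTiter-Glo luminescence; concentration-response curves fitted after normalization.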
ELG1 repair inh: qHTS screen for small molecules that inhibit ELG1-dependent DNA repair in human embryonic kidney (HEK293T) cells expressing luciferase-tagged ELG1. HEK293T ELG1-luciferase reporter, luminescence, 16 h; DNA damage induced by 5-fluorouridine. Potency, µM (series often up to 46.1 µM), hits mostly inhibitors. 2.3% of 330,000 active. AID 504467, 2011; note: nearly all actives have a fitted effect of over 55% in size
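Overnight (16 hr) co-exposure of 2,000 cells/well to 5-fluorouridine and compound at 37 °C preceded detection. Luciferase was quantified via ONE-Glo luminescence; loss of signal denotes inhibition.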
KB-V1 MDR tox: qHTS assay for MDR1-selective chemotherapeutics: Primary screen using the drug-selected MDR subline cells KB-V1; KB-V1 MDR cells viability, CellTiter-Glo, 72 h; Potency, µM (doses to about 46.1 µM), usual class: cytotoxic; 3.4% of 400,000 active; note: nearly all actives have a fitted effect of over 60% in size
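Compound-treated KB-V1 multidrug-resistant cells, 72 h, 37 degrees C; viability by CellTiter-Glo. Fitted qHTS curves give the values.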
MCF10A rereplic: A quantitative high throughput screen for small molecules that induce DNA re-replication in MCF 10a normal breast cells | MCF 10A DNA re-replication, Hoechst nuclear intensity, 48 h | Potency, µM (titrated, usually from 46.1 µM), hits mostly activators | 2.9% of 350,000 active | AID 624296, 2012; note: nearly all actives have a fitted effect of over 50% in size
Large screens that a line does not name were inactive; ! = not confirmed by another sample. Calls come from the whole dose curve; as a rule, active = well fitted curve in the direction sought with a large enough effect; inconclusive = small, poorly fitted or top-dose-only effect, or another doubt; inactive = no such curve, though single readings can be large; an effect the other way counts as inactive or inconclusive.

CCOC(=O)C(CC)Sc1nc2c(c(=O)[nH]c(=O)n2C)n1CCc1ccccc1 (stereo unspecified)	ELG1 repair inh 8.2µM
O=S(=O)(Nc1ccc(O)c(Sc2nc3ccccc3s2)c1)c1ccc(F)cc1	MCF10A rereplic inconclusive
O=C(CCCn1c(=S)[nH]c2cc3c(cc2c1=O)OCO3)N1CCN(c2ccccc2F)CC1	SW480 rerep inconclusive, ELG1 repair inh 23.1µM, KB-V1 MDR tox 16.4µM
NC1=NC(c2ccc(Cl)cc2)C(C(=O)c2ccccc2)N1 (stereo unspecified)	SW480 rerep inconclusive, KB-3-1 cytotox inconclusive, ELG1 repair inh inconclusive, MCF10A rereplic 5.8µM
Cc1cccc(C(=O)NC(C(=O)Nc2nc(-c3ccccn3)cs2)C(C)C)c1 (stereo unspecified)	ELG1 repair inh 2.9µM, KB-V1 MDR tox inconclusive
COc1ccc(OCCCC(=O)Nc2cccc(SC)c2)cc1	KB-V1 MDR tox inconclusive (no result: SW480 rerep)
CCOC(=O)COc1ccc(CC)cc1C(=O)c1ccn2nc(-c3ccc(C)cc3)cc2n1	none (no result: SW480 rerep, ELG1 repair inh, MCF10A rereplic)
Cc1cc(Nc2cccc(F)c2)n2nc(C)nc2n1	none
Cc1cnn(CCC(=O)NNC(=S)Nc2cccc(Cl)c2)c1	SW480 rerep 6.5µM, ELG1 repair inh inconclusive
Cc1cc(C)c2c(=O)[nH]c(=O)n(Cc3ccccc3)c2n1	ELG1 repair inh inconclusive, KB-V1 MDR tox 13µM
COc1cc(OC)cc(C(=O)Nc2ccc3c(c2)n(C)c(=O)c(=O)n3C)c1	none (no result: SW480 rerep, ELG1 repair inh, MCF10A rereplic)
COc1cccc(Nc2nc3ccccc3nc2NS(=O)(=O)c2ccc(NC(C)=O)cc2)c1	MCF10A rereplic inconclusive
CN1C(=O)c2ccccc2Sc2ccc(NC(=O)COc3ccc(Cl)cc3)cc21	KB-3-1 cytotox inconclusive, KB-V1 MDR tox 8.2µM (no result: SW480 rerep, ELG1 repair inh, MCF10A rereplic)
CC1(C)NC(=O)N(CCOCCSc2ccccc2)C1=O	none
O=C(NCc1ccccc1)c1ccc(C(=O)N(C2CCCCC2)C2CCCCC2)cc1	KB-3-1 cytotox inconclusive, ELG1 repair inh inconclusive, KB-V1 MDR tox 23.1µM
O=C(NNc1ccccc1)c1ccc(Cl)c(Cl)c1	KB-V1 MDR tox 18.4µM, MCF10A rereplic inconclusive (no result: ELG1 repair inh)
COC(=O)C1=C(C)NC2=C(C(=O)CCC2)C1c1ccsc1 (stereo unspecified)	none (no result: SW480 rerep, KB-3-1 cytotox, KB-V1 MDR tox, MCF10A rereplic)
CCCc1cc(-c2[nH]ncc2-c2ccc3c(c2)OCCCO3)c(O)cc1O	KB-3-1 cytotox inconclusive, ELG1 repair inh 21µM, KB-V1 MDR tox inconclusive
CCOC(=O)Cn1c(=O)oc2cc(S(=O)(=O)N(C)c3ccc(OC)cc3)ccc21	none
COc1c(C)cc(C(=O)C2CCCN(C(=O)c3ccc4[nH]ccc4c3)C2)cc1C (stereo unspecified)	ELG1 repair inh inconclusive
O=C(Oc1ccc2[nH]cc(CCN3C(=O)c4ccccc4C3=O)c2c1)c1ccco1	ELG1 repair inh inconclusive, MCF10A rereplic 12µM
O=C(CSc1nc2cc(Cl)ccc2s1)NC1CCCc2ccccc21 (stereo unspecified)	KB-V1 MDR tox 16.4µM, MCF10A rereplic inconclusive
CCCCNc1c(-c2cccnc2)nc2nc(C)cc(C)n12	KB-V1 MDR tox inconclusive (no result: SW480 rerep, ELG1 repair inh, MCF10A rereplic)
O=C(Nc1nnc([C@H]2C[C@H](O)[C@@H](CO)O2)s1)Nc1ccccc1F	none (no result: SW480 rerep, ELG1 repair inh, MCF10A rereplic)
N=c1c(C(=O)NCc2ccco2)cc2c(=O)n3ccccc3nc2n1CC1CCCO1 (stereo unspecified)	SW480 rerep inconclusive, MCF10A rereplic inconclusive (no result: ELG1 repair inh)
CCCCc1ccc(N/C(N)=N/c2nc(C)cc(C)n2)cc1	SW480 rerep inconclusive, KB-3-1 cytotox inconclusive, ELG1 repair inh inconclusive, KB-V1 MDR tox 6.5µM, MCF10A rereplic inconclusive
O=C(N/N=C/c1ccccn1)c1ccc(NC(=O)c2cccc([N+](=O)[O-])c2)cc1	KB-3-1 cytotox inconclusive, ELG1 repair inh 16µM, MCF10A rereplic inconclusive

Screening results deposited in PubChem by National Center for Advancing Translational Sciences (NCATS).
